In PubChem BioAssay (Tox21):
Results filed as inconclusive are left out. Where a call stands in place of a potency, no number is given. Active and inactive are the calls of the source. Unless noted, calls follow the shape of the full dose curve.

Test system: not listed separately
Assay: qHTS assay to identify small molecule agonists of the peroxisome proliferator-activated receptor delta (PPARd) signaling pathway - cell viability counter screen (AID 743211; active = well fitted cell-killing curve with a large enough effect in the repeat runs; also: nearly all actives have a fitted effect of over 55% in size)
Conditions: PPARd-bla HEK293H viability, CellTiter-Glo luminescence, 17 h; series mostly up to 62.6 µM
Outline: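 Tox21 library compounds, delivered in DMSO, were incubated 17 h with PPARd-bla HEK293H cells; cytotoxicity was taken from CellTiter-Glo luminescence read 30 min after reagent addition.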

SMILES	Potency	activity change, negative = cytotoxicity
C[C@H](O)C(=O)Nc1c(I)c(C(=O)NC(CO)CO)c(I)c(C(=O)NC(CO)CO)c1I	inactive	
CCC(C)OC(=O)N1CCCCC1CCO (centres undefined)	inactive	
CC1=CCC2C(C1)C2(C)C (centres undefined)	inactive	
O=C(O)/C=C/c1ccc(/C=C/C(=O)O)cc1	inactive	
CC(C)c1cccc(O)c1	inactive	
C=CC(=O)OCCCCCC	inactive	
CCC(=O)/C=C/c1ccc(OC)cc1	inactive	
Nc1cc(N)cc(C(=O)O)c1	inactive	
Cc1c(F)cc2c(=O)c(C(=O)O)cn3c2c1CCC3C (centres undefined)	inactive	
CC12CCC(CC1=O)C2(C)C (centres undefined)	inactive	
CC1=CC(=O)CCC1	inactive	
OC/C=C/c1ccccc1	inactive	
CC(C)(O)C(=O)c1ccc(OCCO)cc1	inactive	
CCn1c(=O)c2c(nc(/C=C/c3ccc(OC)c(OC)c3)n2C)n(CC)c1=O	inactive	
CCOC(=O)Nc1ccc2c(c1)N(C(=O)CCN1CCOCC1)c1ccccc1S2	inactive	
CN(C)CCOC(c1ccc(Cl)cc1)c1ccccn1 (centres undefined)	inactive	
Oc1cc(O)c2c(c1)O[C@H](c1ccc(O)c(O)c1)[C@H](O)C2	inactive	
CCCCCCOC(=O)CC(CC(=O)OCCCCCC)(OC(=O)CCC)C(=O)OCCCCCC	inactive	
CC(C)[C@H](N)C(=O)OCCOCn1cnc2c(=O)[nH]c(N)nc21	inactive	

SMILES	Potency	activity change, negative = cytotoxicity
CC(C)[N+](C)(C)CC(O)COc1cccc2ccccc12 (centres undefined)	inactive	
CC(C)(O)Cc1ccccc1	inactive	
CC(=O)N[C@@H](CCC(N)=O)C(=O)O	inactive	
CCCCCOC(=O)Nc1nc(=O)n([C@@H]2O[C@H](C)[C@@H](O)[C@H]2O)cc1F	inactive	
C=C(C)C(=O)NCCCN(C)C	inactive	
NC1CCN(c2cccc(Cl)n2)CC1	inactive	
NC(=O)CCCCC1CCSS1 (centres undefined)	inactive	
C#CC(O)CCCCC (centres undefined)	inactive	
[O-][N+](=Nc1ccccc1)c1ccccc1	inactive	
Cc1cc(C)cc(OCC2CNC(=O)O2)c1 (centres undefined)	inactive	
CC(C)N1C(=O)c2ccccc2C1=O	inactive	
COC(=O)c1ccc(C(=O)OC)c(C(=O)OC)c1	inactive	
CC(C=O)Cc1ccc(C(C)C)cc1 (centres undefined)	inactive	
NCC[C@H](O)C(=O)N[C@@H]1C[C@H](N)[C@@H](O[C@H]2O[C@H](CN)[C@@H](O)[C@H](O)[C@H]2O)[C@H](O)[C@H]1O[C@H]1O[C@H](CO)[C@@H](O)[C@H](N)[C@H]1O		6.61% [at 0.55 µM] (inactive)
N#CCN(CC#N)CCN(CC#N)CC#N	inactive	
CCC(C(=O)NC(N)=O)c1ccccc1 (centres undefined)	inactive	
CC/C=C\C#N	inactive	
Nc1nc2c(ncn2CCC(CO)CO)c(=O)[nH]1	inactive	

Target: Peroxisome proliferator-activated receptor delta (Homo sapiens) (UniProt Q03181)
Sequence (Q03181 whole entry, looked up): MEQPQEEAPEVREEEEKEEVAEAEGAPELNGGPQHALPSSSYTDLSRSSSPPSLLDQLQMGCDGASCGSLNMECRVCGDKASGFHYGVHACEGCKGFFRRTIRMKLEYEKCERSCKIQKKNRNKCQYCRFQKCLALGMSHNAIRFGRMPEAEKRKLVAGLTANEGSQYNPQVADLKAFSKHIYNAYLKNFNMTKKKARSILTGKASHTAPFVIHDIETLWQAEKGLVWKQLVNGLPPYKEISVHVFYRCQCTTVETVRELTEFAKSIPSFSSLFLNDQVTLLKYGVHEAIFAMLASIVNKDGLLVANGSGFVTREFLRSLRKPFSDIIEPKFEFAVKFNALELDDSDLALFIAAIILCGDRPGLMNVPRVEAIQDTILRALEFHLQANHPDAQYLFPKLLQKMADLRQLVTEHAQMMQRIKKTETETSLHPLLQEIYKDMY
Assay: qHTS assay to identify small molecule agonists of the peroxisome proliferator-activated receptor delta (PPARd) signaling pathway (AID 743212);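 also: HEK293H cells with PPARd UAS beta-lactamase reporter GeneBLAzer system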
Conditions: HEK293H PPARd-UAS-bla, beta-lactamase FRET ratio, 17 h; series mostly up to 62.6 µM
Outline: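 Steps: seed PPARd-bla HEK293H cells; incubate 5 h, 37 C, 5% CO2; add compounds in DMSO; incubate, 37 C; add LiveBLAzer B/G FRET substrate; hold 2 h at room temperature; measure fluorescence.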

SMILES	outcome	activation
C[C@H](O)C(=O)Nc1c(I)c(C(=O)NC(CO)CO)c(I)c(C(=O)NC(CO)CO)c1I	inactive	
CCC(C)OC(=O)N1CCCCC1CCO (centres undefined)	inactive	
CC1=CCC2C(C1)C2(C)C (centres undefined)	inactive	
O=C(O)/C=C/c1ccc(/C=C/C(=O)O)cc1	inactive	
CC(C)c1cccc(O)c1	inactive	
C=CC(=O)OCCCCCC	inactive	
CCC(=O)/C=C/c1ccc(OC)cc1	inactive	
Nc1cc(N)cc(C(=O)O)c1	inactive	
Cc1c(F)cc2c(=O)c(C(=O)O)cn3c2c1CCC3C (centres undefined)	inactive	
CC12CCC(CC1=O)C2(C)C (centres undefined)	inactive	
CC1=CC(=O)CCC1	inactive	
OC/C=C/c1ccccc1	inactive	
CC(C)(O)C(=O)c1ccc(OCCO)cc1	inactive	
CCn1c(=O)c2c(nc(/C=C/c3ccc(OC)c(OC)c3)n2C)n(CC)c1=O	inactive	
CCOC(=O)Nc1ccc2c(c1)N(C(=O)CCN1CCOCC1)c1ccccc1S2	inactive	
CN(C)CCOC(c1ccc(Cl)cc1)c1ccccn1 (centres undefined)	inactive	
Oc1cc(O)c2c(c1)O[C@H](c1ccc(O)c(O)c1)[C@H](O)C2	inactive	
CCCCCCOC(=O)CC(CC(=O)OCCCCCC)(OC(=O)CCC)C(=O)OCCCCCC	inactive	
CC(C)[C@H](N)C(=O)OCCOCn1cnc2c(=O)[nH]c(N)nc21	inactive	

SMILES	outcome	activation
CC(C)[N+](C)(C)CC(O)COc1cccc2ccccc12 (centres undefined)	inactive	
CC(C)(O)Cc1ccccc1	inactive	
CC(=O)N[C@@H](CCC(N)=O)C(=O)O	inactive	
CCCCCOC(=O)Nc1nc(=O)n([C@@H]2O[C@H](C)[C@@H](O)[C@H]2O)cc1F	inactive	
C=C(C)C(=O)NCCCN(C)C	inactive	
NC1CCN(c2cccc(Cl)n2)CC1	inactive	
NC(=O)CCCCC1CCSS1 (centres undefined)	inactive	
C#CC(O)CCCCC (centres undefined)	inactive	
[O-][N+](=Nc1ccccc1)c1ccccc1	inactive	
Cc1cc(C)cc(OCC2CNC(=O)O2)c1 (centres undefined)	inactive	
CC(C)N1C(=O)c2ccccc2C1=O	inactive	
COC(=O)c1ccc(C(=O)OC)c(C(=O)OC)c1	inactive	
CC(C=O)Cc1ccc(C(C)C)cc1 (centres undefined)	inactive	
NCC[C@H](O)C(=O)N[C@@H]1C[C@H](N)[C@@H](O[C@H]2O[C@H](CN)[C@@H](O)[C@H](O)[C@H]2O)[C@H](O)[C@H]1O[C@H]1O[C@H](CO)[C@@H](O)[C@H](N)[C@H]1O		0% [at 0.55 µM] (inactive)
N#CCN(CC#N)CCN(CC#N)CC#N	inactive	
CCC(C(=O)NC(N)=O)c1ccccc1 (centres undefined)	inactive	
CC/C=C\C#N	inactive	
Nc1nc2c(ncn2CCC(CO)CO)c(=O)[nH]1	inactive	
